Source: PubChem BioAssay
mcGAS RapidFire = inhibitors of Mus musculus cyclic GMP-AMP synthase, initial high-throughput assay, cell-free, RapidFire MS; 130,000 compounds, 0.18% hits; inhibition, % at 12.5 µM; Q8C6L5; recombinant mouse cGAS, cGAMP by RapidFire MS;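 active means inhibition of cGAS enzyme activity at or above 60%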;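 further: enzyme stimulated by 45 bp dsDNA with ATP and GTP substrates; cGAMP share of summed cGAMP plus half ATP and half GTP signals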
Target sequence (Q8C6L5 whole entry, looked up): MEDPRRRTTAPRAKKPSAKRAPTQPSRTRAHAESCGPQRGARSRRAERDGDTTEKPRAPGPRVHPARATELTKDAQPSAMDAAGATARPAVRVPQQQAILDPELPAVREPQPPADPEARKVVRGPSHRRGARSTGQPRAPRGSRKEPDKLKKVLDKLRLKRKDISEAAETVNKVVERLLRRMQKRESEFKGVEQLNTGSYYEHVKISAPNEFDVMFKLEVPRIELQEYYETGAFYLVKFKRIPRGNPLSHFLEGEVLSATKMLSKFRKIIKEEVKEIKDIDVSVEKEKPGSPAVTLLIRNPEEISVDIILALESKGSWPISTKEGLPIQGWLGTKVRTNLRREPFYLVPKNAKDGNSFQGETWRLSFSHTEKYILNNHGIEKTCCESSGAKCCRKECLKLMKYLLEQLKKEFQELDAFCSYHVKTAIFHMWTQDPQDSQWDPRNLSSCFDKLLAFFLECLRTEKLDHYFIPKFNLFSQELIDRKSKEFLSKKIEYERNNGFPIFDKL
Numbers stand for hits; - = inactive; ! = a repeat was not active. Many of the other results were omitted from the sample, so hits are more common in it than they were.

SMILES	mcGAS RapidFire
C=CCn1cc(CN2CCN(Cc3ccc4c(c3)OCO4)C(=O)C2)c(C)n1	-
Nc1c2ccccc2nc2ccccc12 (tested in a mixture with another compound)	-
C[N+]([O-])=Cc1ccc([N+](=O)[O-])cc1	-
COCCN1CCCC(O)(CN2CCN(C(=O)c3ccc[nH]3)CC2)C1=O (centres undefined)	-
Cc1cc(C(F)(F)F)n2ncc(C(=O)N3CC[C@@H]4CC[C@H](C3)N4C)c2n1	-
CCCCCCCCCSc1nc2c(c(=O)[nH]c(=O)n2C)n1CCOC	-
CC(=O)[C@]1(O)Cc2c(O)c3c(c(O)c2[C@@H](O[C@H]2C[C@H](N)[C@H](O)[C@H](C)O2)C1)C(=O)c1ccccc1C3=O	90
CC(C)c1ccc(NC(=O)c2cn(C)c3c(=O)n(-c4ccccc4)c(=O)[nH]c23)cc1	-
Cc1cc(=O)c(C(=O)NC(C)C2CC2)nn1-c1ccccc1Cl (centres undefined)	-
CN(Cc1ccc(-c2nc(-c3ccncc3)cc(=O)[nH]2)cc1)Cc1ccoc1	-
COCOc1cccc(CN2CCC2(C)C(=O)Nc2cccc(Br)c2C)c1 (centres undefined)	-
c1ccc2c(c1)OCC(c1nn3c(CN4CCOCC4)nnc3s1)O2 (centres undefined)	-
CCn1c(C)cc(O)c(C(c2ccccn2)N2CCC(Cc3ccccc3)CC2)c1=O (centres undefined)	-
CCCS(=O)(=O)NC(=O)C1(C)CCN1C(=O)Cc1ccccc1Cl (centres undefined)	-
Cc1ccnc(NC(=O)c2cc(Cl)ccc2F)c1	-
Cc1ccc(NC(=O)C2(C)CCN2CCOc2ccccc2)cc1O (centres undefined)	-
CC(C(=O)Nc1ccccc1)N(C)Cc1ccc(Cl)cc1 (centres undefined)	-
COc1ccc2cc(CNC(=O)NC(C)c3ccc(F)c(F)c3)ccc2c1 (centres undefined)	-
O=C(CN1CCOc2ccccc2C1)NCCS(=O)(=O)N1CCCC1	71
CN(Cc1cccc(Cl)c1)C(=O)CSc1ccc(S(=O)(=O)N2CCCCCC2)cn1	-
CC(=O)N1CCC(NC(=O)c2ccccc2CCc2ccccc2)CC1	-
c1c(CN2CCN(C3CCSCC3)CC2)nn2c1CNCCC2	-
Cc1ccc([N+](=O)[O-])cc1NC(=O)c1cc2ccccc2o1	-
O=C(c1n[nH]c(C2CC2)c1Cl)N1CCN(S(=O)(=O)c2ccccc2)CC1	-
CCOc1ccc(Nc2ncccc2C(=O)N2CC(C)OC(C)C2)cc1 (centres undefined)	-
SMILES	mcGAS RapidFire
COc1cccc(C=CC(=O)c2ccc(Cl)c(Cl)c2)c1OC	-
Cc1nn(-c2ccc(N3CCOCC3)nn2)c2c1C(c1cccc(O)c1)CC(=O)N2 (centres undefined)	-
O=C(NCc1ccccc1)c1cccnc1N1CCCC1	-
NC(=S)N=Nc1ccc(NN=C(N)N)cc1	79
O=C1C=CC(=O)N1c1cc(Cl)cc(Cl)c1	67
O=C(O)CC12CSc3[nH]c(=O)sc3C1c1ccccc1OC2=O (centres undefined)	-
Cc1nc2ccc(Cl)cn2c(=O)c1NC(=O)CC(C)(C)C	-
Cc1ccc(C2([N+](=O)[O-])C(=O)c3ccccc3C2=O)cc1	90
Cc1ccc(/C(=C2\OC(=O)c3ccccc32)[N+](=O)[O-])c(C)c1	-
CS(=O)(=O)CCNC(=O)C1(N2CCCC2)CCCC1	-
CN1CCN(C)C(CNC(=O)C2CC2c2ccc(Cl)c(Cl)c2)C1 (centres undefined)	-
CC1(C)CN(C(=O)c2cn(CC3CCCNC3)nn2)CCO1 (centres undefined)	-
O=C(Cc1c[nH]c(=O)[nH]c1=O)N1CCC1c1ccc(F)cc1 (centres undefined)	-
COc1coc(C(=O)Nc2nnc(C)s2)cc1=O	70
C[n+]1c2cc(N)ccc2cc2ccc(N)cc21	99!
CC1Sc2ccc(-c3ccco3)cc2N(Cc2ccc(Cl)cc2)C1=O (centres undefined)	66
O=C(c1ccc[nH]c1=O)N(Cc1ccc(C(F)(F)F)cc1)C1CC1	-
O=C(O)C1Sc2[nH]c(=O)sc2C2c3cc(Cl)cc(Cl)c3OC(=O)C12 (centres undefined)	-
CSC1(CNc2ccc(Br)cn2)CCOCC1	71
CC(C)c1nc(NC(=O)c2[nH]ncc2Br)n(C)n1	94
Cc1ccccc1C(=O)O/N=C1/C(=O)c2ccccc2-c2ccccc21	70
COC(CNC(=O)C(NC(=O)c1cccs1)C(C)C)c1ccc(Cl)cc1 (centres undefined)	-
CSc1nc2ncc3c(=O)n(-c4ccc(F)c(Cl)c4)ccc3n2n1	-
O=C(O)c1ccc(N=Nc2c(-c3ccccc3)[nH]n(-c3ccc([N+](=O)[O-])cc3)c2=O)cc1	76
COc1ccc(CCCC(=O)NCC(=O)N/N=C\c2cccc(Cl)c2Cl)cc1	-
Cc1cc(NN=Cc2ccccn2)nc2ccccc12	-
O=C(CCc1nnc(Cc2ccc3c(c2)OCO3)o1)N1CCc2ccccc2C1	-
